ELG1 DNA repair: qHTS screen for small molecules that inhibit ELG1-dependent DNA repair in human embryonic kidney (HEK293T) cells expressing luciferase-tagged ELG1. HEK293T ELG1-luciferase reporter, luminescence, 16 h; DNA damage induced by 5-fluorouridine. Potency, µM (series often up to 46.1 µM), usual class: inhibitors. 330,000 tested, 2.3% active. AID 504467, 2011; note: nearly all actives have a fitted effect of over 55% in size
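Luminescence from the luciferase reporter, measured 30 min after ONE-Glo reagent at room temperature, was the read-out. Beforehand, 2,000 cells per well were exposed for 16 hr at 37 °C to 5-fluorouridine together with compound or vehicle.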
VP16 counter: VP16 counterscreen qHTS for inhibitors of ROR gamma transcriptional activity | 310,000 tested, 3.5% active | AID 2546, 2010 | Potency, µM (series often up to 53.6 µM), usual class: inhibitors | Drosophila S2 Gal4-VP16 UAS-luciferase, luminescence, 20 h;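 note: Gal4-VP16 expression switched on by copper sulfate through the metallothionein promoter; nearly all actives have a fitted effect of over 50% in size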
BRCA1 expr act: qHTS Assay to Identify Small Molecule Activators of BRCA1 Expression. 380,000 tested, 1.1% active. MCF7-BRCA1-FFLuc reporter, luminescence, 48 h; response scale: scaled: vehicle 0%, 10 µM genistein 100%. Potency, µM (highest dose often 46.1 µM), hits mostly activators. AID 624202, 2012; note: nearly all actives have a fitted effect of over 80% in size
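Activators of BRCA1 expression were detected as increased firefly luciferase luminescence in engineered MCF7 cells after 48 h compound incubation. Signals were scaled to genistein 10 microM as full activation.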
Giardia killer: Small Molecules that selectively kill Giardia lamblia: qHTS; activity change, % at 7.66 µM, hits read low; 340,000 tested, 0.15% active; Giardia lamblia trophozoite viability; in the data active = activity change below about -80%; inconclusive = between about -30% and that limit;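 note: parasites exposed to compound for two days anaerobically before the ATP read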
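Trophozoites 100 cells/well + cpd; 48 hrs, 37 deg C, anaerobic. ATPLite 1-Step added, 15-30 min RT, luminescence read (ATP-based viability).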
RORgamma inh: qHTS for inhibitors of ROR gamma transcriptional activity; 310,000 tested, 5.4% active; Drosophila S2 Gal4-RORgamma UAS-luciferase reporter, 20 h; Potency, µM (top dose mostly 53.6 µM), most hits filed as inhibitors; Nuclear receptor ROR-gamma (Mus musculus), P51450; note: nearly all actives have a fitted effect of over 60% in size
Target sequence (P51450 whole entry, looked up, the tested form may be a part): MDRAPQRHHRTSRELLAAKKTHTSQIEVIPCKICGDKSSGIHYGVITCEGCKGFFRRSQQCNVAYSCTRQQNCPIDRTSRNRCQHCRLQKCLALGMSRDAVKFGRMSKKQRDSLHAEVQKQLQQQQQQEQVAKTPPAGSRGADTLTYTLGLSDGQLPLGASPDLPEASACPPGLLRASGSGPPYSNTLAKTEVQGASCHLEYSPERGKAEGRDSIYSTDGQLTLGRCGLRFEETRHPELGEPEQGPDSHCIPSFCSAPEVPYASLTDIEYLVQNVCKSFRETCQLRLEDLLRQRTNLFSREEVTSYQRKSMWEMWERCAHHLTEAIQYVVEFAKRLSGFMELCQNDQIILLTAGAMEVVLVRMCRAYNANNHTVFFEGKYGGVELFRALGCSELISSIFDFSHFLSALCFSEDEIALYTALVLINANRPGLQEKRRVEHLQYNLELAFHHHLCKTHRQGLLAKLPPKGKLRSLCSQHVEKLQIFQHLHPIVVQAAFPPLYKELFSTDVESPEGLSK
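Drosophila S2 cells stably expressing Gal4-DBD/mouse RORγ fusion under metallothionein promoter plus UAS-luciferase; compound 1 h, then 700 uM CuSO4 induction for 20 h at ambient temperature; inhibition read as reduced luminescence.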
p53 reactivator: qHTS assay for re-activators of p53 using a Luc reporter; H1299 p53-A138V BP100-luciferase reporter, luminescence, 24 h; Potency, µM (highest dose often 92.2 µM), usual class: activators; 320,000 tested, 0.063% active; note: nearly all actives have a fitted effect of over 45% in size
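p53-null H1299 cells stably carrying temperature-sensitive p53-A138V and a BP100-luciferase reporter were pinned with compounds (4-point, 1:5 series) and held 24 hrs at 37 deg C. Luminescence was read 10 min after detection reagent.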
Of the large screens only hits and unclear results are named; the others gave an inactive call. In the library only some 7.6% were active in any assay of this set; here they are far more common. Unless noted, calls come from the whole dose curve; as a rule, active = well fitted curve in the direction sought with a large enough effect; inconclusive = small, poorly fitted or top-dose-only effect, or another doubt; inactive = no such curve, though single readings can be large; an effect the other way counts as inactive or inconclusive.

CC1CCN(C(=S)NC(=O)c2ccco2)CC1	ELG1 DNA repair inconclusive, VP16 counter 6.31µM, RORgamma inh 3.98µM
CC(C)CCn1c(-c2nonc2N)nc2ccccc21	ELG1 DNA repair 23.1µM, VP16 counter inconclusive, RORgamma inh 10µM
CCOc1ccc(NS(=O)(=O)c2ccc(C(=O)N(C)Cc3cccc(OC)c3OC)cc2)cc1	ELG1 DNA repair 16µM, VP16 counter inconclusive, RORgamma inh inconclusive
CCOC(=O)c1oc2cc(O)c(CC)cc2c(=O)c1-c1cscn1	none
COc1cccc(C(=O)NC(=S)N2c3ccccc3CC2C)c1OC (stereo not drawn)	VP16 counter 14µM, RORgamma inh 4µM
COc1cc2nc(SCC(=O)c3ccc(Br)cc3)n3nc(C)nc3c2cc1OC	ELG1 DNA repair 4.11µM, VP16 counter inconclusive, RORgamma inh 12.6µM
O=S(=O)(Nc1ccc(O)c(CN2CCCCC2)c1)c1ccccc1	none
Cc1cc(/C=N/NC(=O)c2ccncc2)c(C)n1-c1cccc(C(F)(F)F)c1	VP16 counter inconclusive, RORgamma inh inconclusive
O=C(CN(c1ccccc1)S(=O)(=O)c1ccccc1)NCCSc1nc2ccccc2s1	ELG1 DNA repair inconclusive
COc1ccccc1N(C)S(=O)(=O)c1ccc(C(=O)N(C)Cc2ccc(OC(F)F)cc2)cc1	ELG1 DNA repair 16µM (no result: VP16 counter, RORgamma inh)
COc1ccc(S(=O)(=O)N2CCOC2CNC(=O)C(=O)NCc2ccccn2)cc1 (stereo not drawn)	none (no result: ELG1 DNA repair, VP16 counter, RORgamma inh, p53 reactivator)
O=C(CNC(=O)c1cccs1)c1ccc(Br)cc1	ELG1 DNA repair inconclusive, BRCA1 expr act 5.62µM, p53 reactivator inconclusive
CC1CN(C2=NC(=O)/C(=C3/C(=O)N(Cc4ccc(F)cc4)c4ccccc43)S2)CC(C)O1 (stereo not drawn)	ELG1 DNA repair 11.6µM
Cc1ccc(C(=O)N2CCCCC2)cc1NC1=C(Cl)C(=O)N(Cc2ccccc2)C1=O	ELG1 DNA repair 18µM (no result: VP16 counter, RORgamma inh)
Cc1ccc(/C(N)=N/OC(=O)Cc2cccs2)cc1	ELG1 DNA repair inconclusive, BRCA1 expr act 11µM, p53 reactivator inconclusive
CN(C)S(=O)(=O)c1cccc(C(=O)OCC(=O)Nc2sccc2C(N)=O)c1	ELG1 DNA repair 18.4µM
CC/C(=N\NC(=O)c1ccc(CN(C)S(=O)(=O)c2ccc(C)cc2)cc1)c1ccc(OC(F)F)cc1	ELG1 DNA repair inconclusive, VP16 counter inconclusive
COCCC(=O)N1CCc2ccc(NC(=O)c3ccc(C(F)(F)F)cc3)cc2C1	ELG1 DNA repair 13µM, p53 reactivator inconclusive
Cn1c(/C=C/c2ccccc2)nc2ccccc21	ELG1 DNA repair inconclusive, VP16 counter 7.08µM, Giardia killer inconclusive, RORgamma inh 10µM
O=C(CNC(=O)c1ccccc1)NCCc1ccc(O)c(O)c1	none (no result: BRCA1 expr act, Giardia killer)
COC(=O)c1ccc(OCC(O)Cn2nnc3ccccc32)cc1 (stereo not drawn)	ELG1 DNA repair inconclusive, BRCA1 expr act 11µM, RORgamma inh inconclusive
c1ccc2c(-c3csc(-c4ccncc4)n3)c[nH]c2c1	ELG1 DNA repair inconclusive, VP16 counter inconclusive
COc1cc(S(=O)(=O)N2CCOCC2)ccc1NC(=O)COC(=O)/C=C/c1cc(OC)c(OC)c(OC)c1	none (no result: VP16 counter, RORgamma inh)
COc1cccc(-c2cc(C(=O)Nc3c(C)nn(Cc4ccccc4)c3C)no2)c1	ELG1 DNA repair 21µM, VP16 counter inconclusive
O=C(N/N=C/c1cn(-c2ccccc2)nc1-c1cc2ccccc2o1)c1c[nH]c2ccccc12	ELG1 DNA repair inconclusive, RORgamma inh inconclusive, p53 reactivator inconclusive
CC(C)(C)OC(=O)C[C@@H]1C/C=C\C[C@H](CC(=O)N(CCO)Cc2ccccc2)C(=O)NC[C@@H](c2ccccc2)OC1=O	none (no result: VP16 counter, RORgamma inh)
COc1ccc(N2CCN(C(=O)CN3C(=O)NC4(CCCCCC4)C3=O)CC2)cc1	none (no result: VP16 counter, RORgamma inh)
CN(C)c1ccc(/C=N/NC(=O)c2sccc2-n2cccc2)cc1	ELG1 DNA repair inconclusive, VP16 counter inconclusive, RORgamma inh 11.2µM
CC(C)C[C@@H](CN1CCCC1CN1C(=S)NC[C@@H]1Cc1ccc(O)cc1)N1C[C@H](Cc2ccc(O)cc2)N(CC2CCCCCC2)C1=S (stereo partly drawn)	none (no result: ELG1 DNA repair, VP16 counter, RORgamma inh, p53 reactivator)
Cc1ccc(CCNC(=O)c2cc(-c3ccncc3)nc3ccccc23)cc1	ELG1 DNA repair inconclusive
COC(=O)Nc1nc2c(s1)CCCC2	ELG1 DNA repair inconclusive, BRCA1 expr act inconclusive, RORgamma inh inconclusive, p53 reactivator inconclusive
CC(=N\NC(=O)c1ccc([N+](=O)[O-])cc1)/C(=N/O)C(=O)Nc1ccccc1	ELG1 DNA repair inconclusive, VP16 counter 6.3µM, RORgamma inh 4µM
COCc1ccc(C(=O)N(C)CC2CCCN(CCc3ccc(Cl)cc3)C2)o1 (stereo not drawn)	none
COC(=O)Nc1ccc(OCc2ccccc2)cc1	ELG1 DNA repair inconclusive, BRCA1 expr act 13µM, RORgamma inh inconclusive
Cn1c(COc2ccc(F)cc2)nc2ccccc21	ELG1 DNA repair inconclusive, BRCA1 expr act inconclusive (no result: VP16 counter, RORgamma inh, p53 reactivator)
O=C(Nc1ccc(-c2nnn(CC(=O)N3CCN(C(=O)c4ccco4)CC3)n2)cc1)c1ccc(F)cc1	ELG1 DNA repair inconclusive
CCOC(=O)c1sc(N(Cc2ccccc2)C(=O)COC(=O)c2cnccn2)nc1C	none
O=C(N/N=C/c1ccccc1C(=O)O)c1ccccc1Br	none
COc1ccc(OCC(=O)N2CCN(c3nnc(-c4ccc(C)cc4)c4ccccc34)CC2)cc1	ELG1 DNA repair inconclusive, VP16 counter inconclusive
O=C(c1cnn2c(C(F)(F)F)cc(-c3cccs3)nc12)N1CCN(Cc2ccccc2)CC1	ELG1 DNA repair 6.5µM, RORgamma inh inconclusive
COc1cc(/C=N/NC(=O)c2ccc3c(c2)OCCO3)c(Br)c(Br)c1O	ELG1 DNA repair inconclusive, p53 reactivator inconclusive
COc1ccc(Br)cc1/C=C/c1ccc2cccc(O)c2n1	VP16 counter inconclusive, RORgamma inh 4.5µM
COc1ccc(C(=O)Nc2nnc(C3=COCCO3)o2)cc1OC	VP16 counter 1.8µM, RORgamma inh 1.6µM
Cc1[nH]nc2c1C(c1cn[nH]c1-c1ccc(F)cc1)C(C#N)=C(N)O2 (stereo not drawn)	none
Cc1cccnc1NC(=O)c1ccc(Cl)c(S(=O)(=O)N2CCCCCC2)c1	ELG1 DNA repair inconclusive, VP16 counter inconclusive, RORgamma inh 4µM
O=C(O)CCSc1ncnc2sc(-c3ccccc3)cc12	VP16 counter 5.01µM, RORgamma inh 1.78µM
CN(C)c1cccc(C(=O)N/N=C/c2ccoc2)c1	none (no result: ELG1 DNA repair, VP16 counter, RORgamma inh, p53 reactivator)
CC1=CN2C(=N)/C(=C\c3cn(CCCOc4ccccc4)c4ccccc34)C(=O)N=C2S1	ELG1 DNA repair inconclusive, VP16 counter 5µM, RORgamma inh 7.1µM
COc1ccc(C(=O)Nc2ccc3c(c2)nc(CCNC(=O)c2ccco2)n3C)cc1	ELG1 DNA repair inconclusive, BRCA1 expr act inconclusive
O=C(c1ccc(N2CCCCC2)c([N+](=O)[O-])c1)N1CCOCC1	none
CC(C)(C)OC(=O)C[C@H]1C/C=C\C[C@@H](CC(=O)N[C@@H](CO)Cc2ccccc2)C(=O)NC[C@@H](c2ccccc2)OC1=O	ELG1 DNA repair inconclusive (no result: VP16 counter, RORgamma inh)
CCCCn1c(=O)c(-[n+]2ccccc2)c([O-])c2ccccc21	RORgamma inh 11µM
Cc1nn(Cc2ccc(Cl)c(Cl)c2)c(C)c1NC(=O)c1cc(CC(C)C)on1	ELG1 DNA repair inconclusive, VP16 counter inconclusive, RORgamma inh inconclusive

Screens deposited in PubChem by National Center for Advancing Translational Sciences (NCATS).
